The supplement of paper PMC11732987, “Enantioselective OTUD7B fragment discovery through chemoproteomics screening and high-throughput optimisation” (Communications Chemistry, 2025)

How the values were obtained:
Experiment in all cases: log2 ratio of Biotin-Ahx-Ub-VS probe labelling (fragment/DMSO); higher = less target engagement (more negative = stronger competition), active = hit call of the paper (q ≤ 0.05, log2 ratio ≤ -1)
Settings in all cases: compound concentration: 200 uM; treatment time: 3 h
USP34 = USP34 (UniProt Q70CQ2)
Summary of the method: (§1)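 Each value is an average log2 ratio of fragment to vehicle, tested by unpaired t-test. The underlying Spectronaut label-free quantities were global-median-normalised, and only proteins with ≥2 unique peptides were included. Triplicate HEK293T lysate samples (495 µg) were exposed to fragment at 200 µM or vehicle for 3 h, then to Biotin-Ahx-Ub-VS at 0.5 µM final for 1 h, before NeutrAvidin enrichment of labelled DUBs, LysC and trypsin digestion, and diaPASEF LC-MS/MS.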

USP36 = molecular target: T1, USP36 (UniProt Q9P275)
T1 sequence (whole entry): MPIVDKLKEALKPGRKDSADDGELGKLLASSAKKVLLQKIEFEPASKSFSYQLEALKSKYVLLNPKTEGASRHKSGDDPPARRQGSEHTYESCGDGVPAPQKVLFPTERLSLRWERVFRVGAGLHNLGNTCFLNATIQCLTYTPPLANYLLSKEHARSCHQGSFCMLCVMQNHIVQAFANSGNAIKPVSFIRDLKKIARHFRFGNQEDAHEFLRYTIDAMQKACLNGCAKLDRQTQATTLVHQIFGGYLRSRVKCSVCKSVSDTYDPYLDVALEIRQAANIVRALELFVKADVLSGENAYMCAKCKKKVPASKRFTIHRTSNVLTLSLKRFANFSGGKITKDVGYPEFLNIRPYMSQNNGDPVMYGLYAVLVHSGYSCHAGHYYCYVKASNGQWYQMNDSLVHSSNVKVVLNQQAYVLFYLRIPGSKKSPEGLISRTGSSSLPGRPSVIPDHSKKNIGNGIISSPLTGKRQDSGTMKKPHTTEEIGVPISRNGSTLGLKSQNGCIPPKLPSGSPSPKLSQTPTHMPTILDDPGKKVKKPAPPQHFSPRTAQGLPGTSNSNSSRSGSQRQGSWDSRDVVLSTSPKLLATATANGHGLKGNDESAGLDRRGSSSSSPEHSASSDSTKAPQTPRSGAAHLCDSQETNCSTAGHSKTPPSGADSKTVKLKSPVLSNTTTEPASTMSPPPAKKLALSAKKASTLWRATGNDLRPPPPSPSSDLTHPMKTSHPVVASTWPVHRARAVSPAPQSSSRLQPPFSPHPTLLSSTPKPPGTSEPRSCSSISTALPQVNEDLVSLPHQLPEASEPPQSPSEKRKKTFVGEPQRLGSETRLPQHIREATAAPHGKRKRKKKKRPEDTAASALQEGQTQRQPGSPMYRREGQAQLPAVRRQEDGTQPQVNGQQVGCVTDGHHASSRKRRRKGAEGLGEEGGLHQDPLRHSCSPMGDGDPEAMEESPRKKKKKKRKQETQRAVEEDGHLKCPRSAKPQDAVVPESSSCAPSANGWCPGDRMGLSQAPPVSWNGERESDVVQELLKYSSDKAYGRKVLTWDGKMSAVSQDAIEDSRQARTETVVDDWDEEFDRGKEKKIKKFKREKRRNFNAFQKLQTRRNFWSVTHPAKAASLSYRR
Summary of the method: as §1

USP38 = molecular target: T2, USP38 (UniProt Q8NB14)
T2 sequence (whole entry): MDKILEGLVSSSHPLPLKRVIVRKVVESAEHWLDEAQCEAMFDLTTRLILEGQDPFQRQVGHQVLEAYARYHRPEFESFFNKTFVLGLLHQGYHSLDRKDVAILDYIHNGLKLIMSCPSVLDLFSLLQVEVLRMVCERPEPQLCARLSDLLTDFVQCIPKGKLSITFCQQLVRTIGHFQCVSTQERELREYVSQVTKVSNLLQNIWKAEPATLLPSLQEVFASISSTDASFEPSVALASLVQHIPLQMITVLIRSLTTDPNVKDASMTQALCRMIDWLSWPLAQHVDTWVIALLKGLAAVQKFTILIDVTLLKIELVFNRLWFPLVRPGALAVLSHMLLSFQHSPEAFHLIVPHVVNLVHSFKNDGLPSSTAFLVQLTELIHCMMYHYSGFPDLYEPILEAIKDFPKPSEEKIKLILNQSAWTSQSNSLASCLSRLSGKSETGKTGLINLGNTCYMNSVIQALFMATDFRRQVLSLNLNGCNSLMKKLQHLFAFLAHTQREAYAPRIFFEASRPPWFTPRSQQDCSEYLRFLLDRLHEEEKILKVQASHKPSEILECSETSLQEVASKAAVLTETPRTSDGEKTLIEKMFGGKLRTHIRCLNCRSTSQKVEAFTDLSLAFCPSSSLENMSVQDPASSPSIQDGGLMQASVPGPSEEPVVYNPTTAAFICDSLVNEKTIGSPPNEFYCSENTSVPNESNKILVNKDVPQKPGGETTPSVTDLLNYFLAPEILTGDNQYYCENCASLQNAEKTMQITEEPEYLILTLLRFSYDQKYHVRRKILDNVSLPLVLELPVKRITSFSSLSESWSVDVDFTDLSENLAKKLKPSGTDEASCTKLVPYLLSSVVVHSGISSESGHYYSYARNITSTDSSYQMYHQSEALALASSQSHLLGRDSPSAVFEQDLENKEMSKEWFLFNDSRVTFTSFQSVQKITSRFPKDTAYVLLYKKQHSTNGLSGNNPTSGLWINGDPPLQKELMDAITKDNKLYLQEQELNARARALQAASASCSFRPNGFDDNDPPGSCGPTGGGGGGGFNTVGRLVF
Summary of the method: as §1

USP39 = molecular target: T3, USP39 (UniProt Q53GS9)
T3 sequence (whole entry): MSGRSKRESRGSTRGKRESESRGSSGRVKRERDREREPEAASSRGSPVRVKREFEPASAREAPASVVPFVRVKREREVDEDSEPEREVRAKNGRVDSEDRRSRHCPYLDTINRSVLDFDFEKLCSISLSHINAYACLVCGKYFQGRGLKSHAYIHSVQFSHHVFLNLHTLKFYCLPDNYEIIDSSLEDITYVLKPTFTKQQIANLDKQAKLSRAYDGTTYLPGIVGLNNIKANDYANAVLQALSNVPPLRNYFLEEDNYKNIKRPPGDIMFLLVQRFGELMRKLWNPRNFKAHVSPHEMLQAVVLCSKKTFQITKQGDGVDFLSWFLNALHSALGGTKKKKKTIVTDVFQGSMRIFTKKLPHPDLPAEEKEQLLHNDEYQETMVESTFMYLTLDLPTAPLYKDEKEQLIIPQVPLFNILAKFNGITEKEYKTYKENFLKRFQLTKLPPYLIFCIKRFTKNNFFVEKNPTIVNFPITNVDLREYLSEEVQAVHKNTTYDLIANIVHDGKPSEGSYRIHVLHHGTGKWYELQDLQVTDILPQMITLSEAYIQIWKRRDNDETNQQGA
Summary of the method: as §1

USP4 = molecular target: T4, USP4 (UniProt Q13107)
T4 sequence (whole entry): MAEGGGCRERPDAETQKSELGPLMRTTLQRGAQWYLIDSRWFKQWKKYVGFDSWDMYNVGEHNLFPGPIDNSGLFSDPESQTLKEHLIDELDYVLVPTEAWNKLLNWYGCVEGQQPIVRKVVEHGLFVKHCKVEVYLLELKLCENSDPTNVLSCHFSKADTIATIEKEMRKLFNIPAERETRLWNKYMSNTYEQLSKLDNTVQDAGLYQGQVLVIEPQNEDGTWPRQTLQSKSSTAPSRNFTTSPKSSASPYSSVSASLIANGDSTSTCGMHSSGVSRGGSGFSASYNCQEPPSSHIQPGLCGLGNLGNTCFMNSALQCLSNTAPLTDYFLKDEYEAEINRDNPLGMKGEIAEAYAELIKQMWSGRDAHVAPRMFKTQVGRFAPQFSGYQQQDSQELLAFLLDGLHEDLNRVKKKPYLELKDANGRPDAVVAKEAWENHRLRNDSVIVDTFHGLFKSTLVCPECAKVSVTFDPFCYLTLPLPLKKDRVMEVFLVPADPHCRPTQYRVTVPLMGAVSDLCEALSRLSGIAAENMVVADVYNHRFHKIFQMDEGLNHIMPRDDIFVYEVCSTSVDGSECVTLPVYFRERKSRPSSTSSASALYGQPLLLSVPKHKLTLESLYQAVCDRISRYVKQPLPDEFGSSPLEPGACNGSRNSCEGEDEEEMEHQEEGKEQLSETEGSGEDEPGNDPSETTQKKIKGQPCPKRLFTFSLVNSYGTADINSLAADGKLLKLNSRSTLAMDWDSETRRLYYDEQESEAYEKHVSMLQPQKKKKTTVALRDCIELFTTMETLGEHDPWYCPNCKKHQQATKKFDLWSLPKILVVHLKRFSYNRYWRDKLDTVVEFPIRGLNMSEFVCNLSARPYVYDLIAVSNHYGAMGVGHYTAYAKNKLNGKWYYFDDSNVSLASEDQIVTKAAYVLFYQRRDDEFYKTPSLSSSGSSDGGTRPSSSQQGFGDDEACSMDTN
Summary of the method: as §1

Measured: log2 ratio of Biotin-Ahx-Ub-VS probe labelling

Sequence of USP34 (Q70CQ2 whole entry, the tested form may be a part): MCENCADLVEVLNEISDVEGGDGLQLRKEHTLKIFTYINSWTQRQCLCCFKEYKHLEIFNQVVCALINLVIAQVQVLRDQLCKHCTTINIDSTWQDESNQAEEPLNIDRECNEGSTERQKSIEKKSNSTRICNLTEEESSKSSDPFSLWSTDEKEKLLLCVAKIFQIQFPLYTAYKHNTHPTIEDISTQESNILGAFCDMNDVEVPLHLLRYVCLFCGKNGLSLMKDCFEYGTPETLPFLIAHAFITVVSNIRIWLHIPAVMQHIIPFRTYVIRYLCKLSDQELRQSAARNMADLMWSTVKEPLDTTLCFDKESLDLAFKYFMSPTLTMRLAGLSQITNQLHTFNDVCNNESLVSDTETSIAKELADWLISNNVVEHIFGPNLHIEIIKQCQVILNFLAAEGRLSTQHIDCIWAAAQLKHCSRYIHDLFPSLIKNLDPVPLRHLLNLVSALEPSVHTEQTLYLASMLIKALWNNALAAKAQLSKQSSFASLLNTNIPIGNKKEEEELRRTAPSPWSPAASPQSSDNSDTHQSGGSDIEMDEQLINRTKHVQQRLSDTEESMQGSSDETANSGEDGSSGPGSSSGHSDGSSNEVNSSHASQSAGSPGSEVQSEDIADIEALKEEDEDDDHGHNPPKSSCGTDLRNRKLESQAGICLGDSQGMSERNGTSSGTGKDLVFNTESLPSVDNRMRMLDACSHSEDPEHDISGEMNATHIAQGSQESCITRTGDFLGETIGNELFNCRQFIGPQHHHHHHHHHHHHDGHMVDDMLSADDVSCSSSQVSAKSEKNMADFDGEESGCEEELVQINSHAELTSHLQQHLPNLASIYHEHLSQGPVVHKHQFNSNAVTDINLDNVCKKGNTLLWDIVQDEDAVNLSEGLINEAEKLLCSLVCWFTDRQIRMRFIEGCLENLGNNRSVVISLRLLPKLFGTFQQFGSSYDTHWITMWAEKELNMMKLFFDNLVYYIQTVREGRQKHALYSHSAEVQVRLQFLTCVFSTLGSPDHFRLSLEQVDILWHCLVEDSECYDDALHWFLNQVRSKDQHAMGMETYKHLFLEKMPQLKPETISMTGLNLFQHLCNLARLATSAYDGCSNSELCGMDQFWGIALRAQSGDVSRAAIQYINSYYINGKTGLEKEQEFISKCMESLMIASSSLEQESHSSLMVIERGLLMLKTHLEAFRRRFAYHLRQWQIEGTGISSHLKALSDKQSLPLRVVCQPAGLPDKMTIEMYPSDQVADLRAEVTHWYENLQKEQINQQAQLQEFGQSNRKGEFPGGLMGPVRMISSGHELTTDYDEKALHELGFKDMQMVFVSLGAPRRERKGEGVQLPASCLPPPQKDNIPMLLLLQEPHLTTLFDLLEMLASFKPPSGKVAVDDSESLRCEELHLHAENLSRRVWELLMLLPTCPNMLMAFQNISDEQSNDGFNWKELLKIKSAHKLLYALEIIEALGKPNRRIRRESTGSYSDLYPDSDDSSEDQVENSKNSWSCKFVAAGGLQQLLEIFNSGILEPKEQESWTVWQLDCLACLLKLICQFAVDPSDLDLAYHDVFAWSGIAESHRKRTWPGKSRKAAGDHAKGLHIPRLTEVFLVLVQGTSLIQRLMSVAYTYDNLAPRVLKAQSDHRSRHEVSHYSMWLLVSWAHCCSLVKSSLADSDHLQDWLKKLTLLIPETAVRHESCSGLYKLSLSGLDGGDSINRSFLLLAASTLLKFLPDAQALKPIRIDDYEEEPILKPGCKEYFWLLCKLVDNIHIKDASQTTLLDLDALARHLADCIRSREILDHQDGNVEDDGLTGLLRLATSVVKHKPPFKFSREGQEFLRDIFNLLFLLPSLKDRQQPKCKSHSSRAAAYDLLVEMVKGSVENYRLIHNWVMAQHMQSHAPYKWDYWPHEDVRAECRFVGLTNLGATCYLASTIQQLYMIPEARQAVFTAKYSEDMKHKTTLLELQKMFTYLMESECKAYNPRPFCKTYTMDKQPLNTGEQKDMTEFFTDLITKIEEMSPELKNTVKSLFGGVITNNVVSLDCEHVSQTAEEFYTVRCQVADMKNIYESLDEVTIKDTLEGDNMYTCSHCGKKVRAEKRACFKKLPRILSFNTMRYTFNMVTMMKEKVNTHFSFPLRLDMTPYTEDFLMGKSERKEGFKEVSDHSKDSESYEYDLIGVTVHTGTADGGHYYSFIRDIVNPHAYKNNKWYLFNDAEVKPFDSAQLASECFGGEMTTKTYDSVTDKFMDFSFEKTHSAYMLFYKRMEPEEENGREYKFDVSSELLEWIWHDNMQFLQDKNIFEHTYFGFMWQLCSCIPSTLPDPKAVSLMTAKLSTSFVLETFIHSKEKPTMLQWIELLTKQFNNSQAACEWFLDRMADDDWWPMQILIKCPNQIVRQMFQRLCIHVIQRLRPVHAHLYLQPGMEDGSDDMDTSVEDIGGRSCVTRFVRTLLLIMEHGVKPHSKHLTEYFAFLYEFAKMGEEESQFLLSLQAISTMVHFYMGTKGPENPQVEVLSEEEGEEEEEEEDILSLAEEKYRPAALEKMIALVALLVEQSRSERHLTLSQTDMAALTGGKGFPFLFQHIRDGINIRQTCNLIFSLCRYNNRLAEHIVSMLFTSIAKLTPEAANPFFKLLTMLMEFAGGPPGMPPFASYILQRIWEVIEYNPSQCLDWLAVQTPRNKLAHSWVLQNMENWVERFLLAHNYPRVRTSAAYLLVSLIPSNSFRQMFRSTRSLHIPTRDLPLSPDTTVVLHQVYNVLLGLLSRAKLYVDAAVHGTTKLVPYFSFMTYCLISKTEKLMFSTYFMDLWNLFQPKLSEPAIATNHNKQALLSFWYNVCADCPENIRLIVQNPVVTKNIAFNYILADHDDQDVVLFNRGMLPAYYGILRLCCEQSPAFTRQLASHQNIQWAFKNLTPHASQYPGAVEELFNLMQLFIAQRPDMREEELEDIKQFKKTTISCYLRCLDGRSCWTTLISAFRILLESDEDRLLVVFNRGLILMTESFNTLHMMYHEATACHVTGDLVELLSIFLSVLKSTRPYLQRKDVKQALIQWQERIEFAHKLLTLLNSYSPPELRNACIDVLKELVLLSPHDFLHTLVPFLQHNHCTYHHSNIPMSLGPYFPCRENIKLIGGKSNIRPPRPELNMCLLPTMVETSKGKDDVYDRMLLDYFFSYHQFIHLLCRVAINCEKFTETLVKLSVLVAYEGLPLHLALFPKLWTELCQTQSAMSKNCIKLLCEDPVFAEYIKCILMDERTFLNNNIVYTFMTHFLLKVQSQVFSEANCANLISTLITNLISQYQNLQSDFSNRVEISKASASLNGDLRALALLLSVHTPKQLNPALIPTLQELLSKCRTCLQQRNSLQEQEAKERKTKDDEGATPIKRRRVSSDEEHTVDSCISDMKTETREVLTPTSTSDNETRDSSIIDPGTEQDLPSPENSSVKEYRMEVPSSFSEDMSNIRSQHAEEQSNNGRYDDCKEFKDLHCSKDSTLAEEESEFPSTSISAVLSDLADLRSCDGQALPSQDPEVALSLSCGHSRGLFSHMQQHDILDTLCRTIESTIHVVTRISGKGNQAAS

Cc1ccc(-c2nnc(C)[nH]2)c(NC(=O)CCl)c1
inactive: USP34 0.0375 | USP36 -0.152 | USP38 0.151 | USP39 0.182 | USP4 0.0297
